KCNQ2 block – rat KCNQ2 potassium channel inhibitors, primary screen, cell-based, CHO-K1, FluxOR thallium flux, B-score | 310,000 compounds, 1.1% hits | 20 min; active compounds read low | AID 2156, 2009 | B-score at 10 µM;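 active means fluorescence ratio B-score at most minus 3 library SDs, with starting brightness B-score within 2 library SDs, cut at about -5.5 in these data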
Target sequence (O88943 whole entry, looked up): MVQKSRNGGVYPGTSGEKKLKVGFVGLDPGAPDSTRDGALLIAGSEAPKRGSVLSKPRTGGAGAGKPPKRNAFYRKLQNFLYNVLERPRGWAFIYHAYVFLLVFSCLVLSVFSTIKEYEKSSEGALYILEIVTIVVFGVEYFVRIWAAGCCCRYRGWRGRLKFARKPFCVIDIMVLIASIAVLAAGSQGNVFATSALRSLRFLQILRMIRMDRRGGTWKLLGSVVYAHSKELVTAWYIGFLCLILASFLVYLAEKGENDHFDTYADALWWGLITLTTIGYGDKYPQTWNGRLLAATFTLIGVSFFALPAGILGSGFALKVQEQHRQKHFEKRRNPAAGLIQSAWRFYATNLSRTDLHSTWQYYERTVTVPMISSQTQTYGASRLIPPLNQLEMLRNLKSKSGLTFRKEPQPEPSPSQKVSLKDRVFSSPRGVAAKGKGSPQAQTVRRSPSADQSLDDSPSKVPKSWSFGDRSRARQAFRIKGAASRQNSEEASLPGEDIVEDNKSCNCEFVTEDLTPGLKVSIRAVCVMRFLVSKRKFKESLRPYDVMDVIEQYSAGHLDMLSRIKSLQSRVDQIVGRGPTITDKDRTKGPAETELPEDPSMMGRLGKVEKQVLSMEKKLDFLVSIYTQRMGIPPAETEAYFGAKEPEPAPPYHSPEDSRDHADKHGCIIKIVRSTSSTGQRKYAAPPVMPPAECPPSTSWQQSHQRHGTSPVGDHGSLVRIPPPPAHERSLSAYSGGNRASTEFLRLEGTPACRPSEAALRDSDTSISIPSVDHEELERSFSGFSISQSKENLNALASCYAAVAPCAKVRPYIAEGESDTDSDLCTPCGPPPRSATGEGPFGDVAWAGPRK
KCNQ2 pot – potentiators of rat KCNQ2 potassium channel; Potassium voltage-gated channel subfamily KQT member 2 (Rattus norvegicus), O88943; CHO-K1 KCNQ2, FluxOR thallium flux fluorescence; active compounds read high; B-score at 10 µM; 310,000 compounds, 0.54% hits;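 active means fluorescence ratio B-score at least 3 SD of library B-scores, with initial fluorescence B-score within 3 of them, cut at about 5.3 in these data; same plate scores as AID 2156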;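 further: B-score of peak minus minimum over baseline fluorescence ratio after K+ and Tl+ stimulus; positive B-score means potentiation of KCNQ2 with more thallium influx and brighter signal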
Active calls of the source: *; i = inactive; · = no result shown. Shown are actives, neighbours in structure and some others; about 1.6% of the full set was active somewhere.

SMILES	KCNQ2 block	KCNQ2 pot
COc1ccc([C@H]2[C@H]3C=CC[C@@H](C)[C@@H]3C(=O)N2Cc2ccccc2)cc1Cl	i	·
O=c1c2ccccc2nc(SCc2ccccc2)n1Cc1ccco1	i	0.28
Cc1cccc(N2CCN(CC(=O)NCc3ccc(Cl)cc3)CC2)c1C	i	·
O=S(=O)(c1ccccc1)C(/C=N\O)/C=C/c1ccccc1 (stereo not given)	-6.3*	-6.3
O=C(Nc1ccccc1NC(=O)c1csnn1)c1csnn1	i	·
CC(NC(=O)Nc1ccccc1Cl)c1ccc2c(c1)OCO2 (stereo not given)	i	3.9
COc1ccc(C(=O)Nc2cc(OC)cc(OC)c2)cc1	i	4.4
CCOC(=O)Cn1nnc2c(sc3nc4c(c(-c5ccc(Cl)cc5)c32)CCC4)c1=O	-6.7*	-6.7
Cc1cc(C)cc(NC(=O)c2cccn2-c2ncc(C(F)(F)F)cc2Cl)c1	-7.2*	-7.2
CC(=O)NC12CC3CC(C1)CC(C(=O)NCc1ccc(C)cc1)(C3)C2	i	0.01
COc1ccc(C(=O)NCCCCCCNC(=O)c2ccc(OC)cc2)cc1	i	0.04
Cc1ccc(S(=O)(=O)NCc2ccc3[nH]c(C)cc3c2)cc1	i	·
CC1=Nc2ccccc2N=C(NC(=O)CN2CCN(c3ccccc3)CC2)C1c1ccccc1 (stereo not given)	-6.5*	-6.5
COc1ccc(C(CNC(=O)c2oc3cc(C)c(C)cc3c2C)N2CCCCC2)cc1 (stereo not given)	i	·
CCN(Cc1ccccc1)C(c1ccccn1)c1nnnn1C(C)(C)CC (stereo not given)	i	·
Cc1cc(C(=O)NCc2ccc3c(c2)OCO3)ccc1[N+](=O)[O-]	i	3.6
COc1ccc(-c2cc(C(F)F)n3ncc(C(=O)N4CCc5ccccc5C4)c3n2)cc1	i	·
COc1ccc(CN2CCNC(=O)C2CC(=O)NCCc2nc(C)c(C)s2)cc1C (stereo not given)	i	·
CCN1CCN(CCCNC(=O)c2ccc(/C=C3/Sc4ccccc4N(Cc4ccccc4F)C3=O)cc2)CC1	i	·
Cc1ccccc1OCC(=O)Nc1ccc(C)c(S(=O)(=O)N2CCCCCC2)c1	-6.1*	-6.1
Cc1c(C(=O)Nc2c(F)cc(F)cc2Br)sc2ncn(CC(=O)N3CCCC3)c(=O)c12	i	0.93
CC(C)CCC(=O)N1CCOC1=O	i	0.24
COc1cccc(C(=O)Nc2ccc(NC(C)=O)cc2)c1	i	·
CCCc1cc(-c2n[nH]c(=S)n2CC)cs1	i	0.01
COC(=O)c1cn(NC(=O)Cc2ccc(Cl)cc2)c(=O)c2ccccc12	i	18*
SMILES	KCNQ2 block	KCNQ2 pot
CCn1c(CSCc2ccc(F)cc2)nnc1SCC(=O)NCc1ccccc1	i	·
O=C(CSc1ccc(F)cc1)NC12CC3CC(CC(C3)C1)C2	i	·
O=C(Nc1ccccc1O)C(c1ccccc1)c1ccccc1	-6.5*	-6.5
CCCCCNC(=O)c1ccc2c(=O)n(CC3CCCO3)c(=S)[nH]c2c1 (stereo not given)	i	0.82
CCCc1cc(C(=O)OCC(=O)N(CCC)c2c(N)n(Cc3ccccc3)c(=O)[nH]c2=O)sc1C	i	·
O=C(O)CC1=C(Nc2ccccc2)C(=O)N(c2ccccc2)C1c1ccc(Br)cc1 (stereo not given)	i	·
COc1ccc(OC)c(S(=O)(=O)N2CCN(c3ccccc3)CC2)c1	i	0.08
Cc1cc(-c2ccc(C(C)C)c(S(=O)(=O)NCCN3CCC(C)CC3)c2)on1	i	·
CCOc1cc(S(=O)(=O)n2cc(-c3ccc(F)cc3)c(N)n2)cc(OCC)c1OCC	i	·
N#Cc1nc(-c2cccc3ccccc23)oc1NCCN1CCCCC1	-7.9*	-7.9
Cc1ccc(NC(=S)N2CCN(c3ccccn3)CC2)cc1C	i	1
COc1ccc(N(C)S(=O)(=O)c2cccc(C(=O)NC3CCCCCC3)c2)cc1	i	·
c1ccc(C[n+]2c(-c3ccccc3)csc2Nc2ccccc2)cc1	i	·
Cc1nnc(SC(C)C(=O)Nc2ccc(Cl)cn2)n1Cc1ccccc1 (stereo not given)	-6.2*	-6.2
COc1cc(CNc2ccc(S(N)(=O)=O)cc2)ccc1OCC(=O)NC1CCCCC1	i	0.16
Cc1ccc(CNC(=O)c2cn(C3CCCC3)c(=O)c3c2c2ccccc2n3C)o1	-8*	-8
O=C(C1=NN[C@@H]2C(=O)N(Cc3ccccc3)C(=O)[C@H]12)c1ccc(F)cc1	i	·
CCn1cc(C(=O)NCCCN2CCN(C)CC2)c(=O)c2cc(S(=O)(=O)N3CCc4ccccc4C3)ccc21	i	·
Cc1nc(C(=O)Nc2cccc(Cl)c2Cl)nn1-c1cc(OC(C)C)c(Cl)cc1Cl	-6.3*	-6.3
CCC1CCCCN1C(=S)NC(=O)c1ccc([N+](=O)[O-])cc1 (stereo not given)	i	7.8*
O=C(OCCN1CCOCC1)c1ccc2c(c1)OCCO2	i	·
Cc1nn(C)c(C)c1/C=C/C(=O)c1ccc(Cl)cc1Cl	i	0.32
Cc1cccc(C)c1NC(=O)CS(=O)CC(=O)NCC1OCCc2ccccc21 (stereo not given)	i	1.8
O=C(NC1CCCCC1)c1cc(-c2ccccc2O)on1	i	·
Cc1cccc(-n2cc(-c3ccccc3)c3c(N4CCOCC4)ncnc32)c1	-6.7*	-6.7
SMILES	KCNQ2 block	KCNQ2 pot
O=C(NN1C(=O)/C(=C/c2ccc(O)cc2)SC1=S)c1ccccc1O	-6*	-6
C/C(=N\NC(=O)c1nn(C)c(C)c1Br)c1ccc(NC(=O)C2CCCC2)cc1	i	0.89
CC(C)Cc1nc(N2CCN(C(=O)c3ccccc3)CC2)c(C#N)c2c1CCC2	-6.6*	-6.6
Cc1ccc(C(=O)Nc2ccccc2C(=O)N2CC3(C)CC2CC(C)(C)C3)cc1 (stereo not given)	-6.1*	-6.1
CC(C)CC(NC(=O)C1CCC(C)CC1)C(=O)NCc1ccco1 (stereo not given)	i	·
CCc1ccc2[nH]c(=O)c(C(c3nnnn3CC3CCCO3)N3CCCc4ccccc43)cc2c1 (stereo not given)	i	7.2*
CN(C1CCCCC1)C(CNS(=O)(=O)c1ccc(Cl)cc1)c1ccccc1 (stereo not given)	i	0.25
CCCCNC(=S)N/N=C/C1=CCC2CC1C2(C)C (stereo not given)	i	5.4*
O=C1c2ccccc2C(=O)N1CC1c2ccccc2CCN1C(=O)C1CCCCC1 (stereo not given)	-6.9*	-6.9
O=C(Cc1ccc(Cl)cc1Cl)NC1CCCCCC1	i	3
COc1ccccc1N1CCN(C2CCCN(C(=O)c3ccnc4ccc(C)cc34)C2)CC1 (stereo not given)	i	·
CC(NC(=O)c1c(O)c2ccccc2n(C)c1=O)c1ccccc1 (stereo not given)	-5.8*	-5.8
COC(=O)c1c(-c2ccc(C)cc2)csc1NC(=O)Cc1ccc(OC)c(OC)c1	-6.8*	-6.8
CCCOP(=O)(OCCC)C(Nc1ccc(C(=O)O)cc1)c1ccccc1 (stereo not given)	i	0.14
Cc1cccc(NC(=O)c2nc(-c3ccccc3)n(-c3ccccc3)n2)c1C	-8.2*	-8.2
O=C(C[n+]1ccccc1)N/N=C/c1ccco1	i	0.64
NS(=O)(=O)OCCCc1ccc(C(F)(F)F)cc1	i	1.2

Screens (PubChem BioAssay)
